# AMA1 RON2 block – qHTS for Inhibitors of AMA1-RON; Towards Development of Antimalarial Drug Lead: Primary Screen; Plasmodium falciparum AMA1 (3D7) - RON2 peptide interaction; AlphaScreen AMA1-biotinylated RON2 peptide binding; Potency, µM (series often up to 58.2 µM), for the others: at the top dose activity change, negative = inhibition, most hits filed as inhibitors; hit rate 0.2% among 360,000; AID 720542, 2013; active = well fitted inhibition curve with a large enough effect; inconclusive = small, poorly fitted or top-dose-only effect; inactive = no such curve, though single readings can be large or run the other way;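 also: potency is read from the fitted curve at half-maximal effect; 0% = vehicle wells and -100% = peptide control; nearly all actives have a fitted effect of over 45% in size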
#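 AMA1 (3D7) with his tag at 25 nM final met compounds first, then biotinylated RON2 peptide at 25 nM; detection used donor plus acceptor beads, 10 µg/mL apiece, read by AlphaScreen after 30 min at room temperature.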
# Cycloheximide cs – Cycloheximide Counterscreen for Small Molecule Inhibitors of Shiga Toxin | cell reporter, cycloheximide protein synthesis inhibition counterscreen | max response, % | hit rate 12% among 300,000 | AID 2314, 2010; in the data active = max response mostly above about 13%, no sharp cut-off; inactive = mostly below about 14%; also: read at 38.3 µM for the half of the compounds with a filed dose; 0% is about no effect
# Marburg entry inh – qHTS for inhibitors of binding or entry into cells for Marburg Virus; hit rate 1.8% among 300,000; Marburg virus pseudotyped entry inhibition, cell reporter; Potency, µM (highest dose often 37.8 µM), inactives show at the top dose activity change, negative = inhibition, hits mostly inhibitors; calls by dose curve; tested in HEK293 cells; also: potency is read from the fitted curve at half-maximal effect; % is scaled to controls: 0 for no effect and ±100 for the full control effect
# LASV entry inh – qHTS for Inhibitors of binding or entry into cells for Lassa Virus; Lassa virus pseudotype entry inhibition, cell reporter; Potency, µM (highest dose often 37.9 µM), without a hit: at the highest dose activity change, negative = inhibition, hits mostly inhibitors; hit rate 1.2% among 300,000; AID 540256, 2011; calls by dose curve; tested in HEK293 cells; also: potency is read from the fitted curve at half-maximal effect; % is scaled to controls: 0 for no effect and ±100 for the full control effect; nearly all actives have a fitted effect of over 50% in size
# Shiga toxin inh – A qHTS for Small Molecule Inhibitors of Shiga Toxin; inhibition, % at 38.7 µM; hit rate 9.2% among 290,000; Vero cells, Shiga toxin protein synthesis inhibition reporter; in the data active = inhibition mostly above about 28%, no sharp cut-off; inactive = mostly below about 43%; also: 0% is about no effect
# Numbers without * were called inactive; ? = inconclusive; nt = no result given; [ ] = remark or other dose. Shown is part of a subset that was picked to be rich in hits.
SMILES,AMA1 RON2 block,Cycloheximide cs,Marburg entry inh,LASV entry inh,Shiga toxin inh
CCCCC[C@@H](/C=C/C1C(=O)C=C[C@H]1C/C=C\CCCC(=O)OC)OC(C)=O (stereo not given in full),43.4%,nt,nt,nt,nt
O=C(Cn1nnc(-c2ccccc2)n1)NCc1ccco1,9.5%,-3.6,-5.5%,0.0%,37.0
O=C(CN(Cc1ccccc1)S(=O)(=O)c1ccc(Br)cc1)NCc1ccco1,-18.7%,14.7,-2.2%,-2.2%,24.9*
N=C1/C(=C/c2cccs2)C(=O)N=C2SN=C(SCc3ccccc3)N12,62.8%,26.4*,-2.7%,-0.7%,37.4*
COc1ccc(-c2nnc(-c3ccc(N(C)C)cc3)o2)cc1,12.5%,7.6,?,7.7%,29.5
CCOc1ccc(-c2nnc(SCc3nc4ccccc4[nH]3)n2N)cc1,2.0%,42.2*,11.6%,-11.4%,82.0
O=C(Nc1ccc(S(=O)(=O)N2CCCCC2)cc1)C1CCCCC1,10.6%,-2.7,3.5%[46.1 µM],?,21.2
CCOc1ccc(CNC(=O)CN2C(=O)CSc3ccc(S(=O)(=O)N4CCOCC4)cc32)cc1OC,-19.5%,-2.8,nt,-9.6%[46.1 µM],-3.9
COC(=O)N/N=C/c1ccccc1Cl,0.0%,9.4,8.0%[46.1 µM],?,21.5
N/C(=N\OC(=O)CCC1CCCC1)c1cccnc1,-4.9%,14.8*,?,2.6%,18.6
CCOc1ccccc1NC(=O)CSc1nc2ccccc2nc1Cc1ccc(C)cc1,nt,nt,nt,5.0%[46.1 µM],nt
O=C(CSc1nnc(-c2ccncc2)o1)N1CCCCCC1,-19.6%,9.9,26.1%[46.1 µM],24.5%,33.7
Cc1cccc(C(=O)Oc2ccc3ccc(O)cc3c2)c1,19.3%,24.8*,nt,nt,nt
Nc1nc(-c2ccccc2)nc2nonc12,1.8%,nt,nt,nt,nt
Cc1ccc(NC(=O)c2c(C)nc3sc(C(=O)Nc4ccc(F)cc4)c(N)c3c2-c2ccc(C)o2)c(C)c1,nt,nt,?,2.7%[46.1 µM],nt
COc1ccc(CNC(=O)c2cnc(N3CCCC3)nc2C)cc1,nt,nt,nt,16.6%[46.1 µM],nt
Cc1csc2ncc(C(=O)NCCC(c3ccccc3)c3ccccc3)c(=O)n12,27.3%,2.1,-19.5%[46.1 µM],-17.8%[46.1 µM],-2.6
S=C(NCc1ccco1)N/N=C/c1ccncc1,54.2%,-2.5,-24.9%[46.1 µM],-17.8%[46.1 µM],-11.9
Cc1cc(SCC(=O)OCC(=O)N(C)c2ccccc2)nc2ccccc12,-7.3%,nt,-13.2%[46.1 µM],-13.9%,nt
N/C(Cc1ccc(Cl)cc1)=N\OC(=O)C1CCCCC1,-7.1%,53.1*,20.2%,14.9%,68.5*
O=C1CCC/C(=N/NC(=O)c2sc3ccccc3c2Cl)C1,63.2%,17.6*,nt,nt,21.5
O=C(c1cccc(S(=O)(=O)N2CCN(c3ccc(F)cc3)CC2)c1)N1CCCC(C(F)(F)F)C1 (stereo not given),?,nt,7.94µM*,?,nt
CCCCCCOC(=O)c1ccc(N)cc1,8.5%,42.2*,-5.1%,nt,69.3*
CCOc1ccc(NC(=O)NC2CCCCCCC2)cc1,-2.1%,50.8*,?,?,91.4*
COc1ccc(S(=O)(=O)N2CCOC2CNC(=O)C(=O)NCc2ccc(F)cc2)cc1OC (stereo not given),-7.9%,-1.2,?,11.9%,-13.7
SMILES,AMA1 RON2 block,Cycloheximide cs,Marburg entry inh,LASV entry inh,Shiga toxin inh
COC(=O)c1cc(OC)c(OC)cc1NC(=O)c1ccc(Br)o1,-5.5%,nt,12.7%,-8.8%,nt
N#C/C(=C\C1CC=CCC1)c1nc2ccccc2[nH]1 (stereo not given),63.2%,26.9*,?,?,47.7
Cc1ccc(Cn2c(=O)c3cccnc3n(CC(=O)Nc3cc(Cl)ccc3C)c2=O)cc1,nt,nt,22.9%[46.1 µM],nt,nt
CC(=O)c1c(C)[nH]c(C(=O)CSc2nc3ccccc3c(=O)n2CCCN2CCOCC2)c1C,?,0.3,20.6µM*,-3.4%,20.0
O=C(CSc1nnnn1-c1ccc(F)cc1)c1ccc(O)c(O)c1,22.2%,38.0*,-13.7%[46.1 µM],-16.1%[46.1 µM],57.6
CSc1cccc(NS(=O)(=O)c2ccc3c(c2)oc(=O)n3C)c1,-13.7%,-6.5,0.0%,nt,-12.8
CCCN(CC1CCCO1)C(=O)c1cc(COc2cccc(OC)c2)on1 (stereo not given),-13.2%,14.5*,21.1%,24.1%,26.3
O=C(O)c1cccc([N+](=O)[O-])c1C(=O)Nc1cccc2ccccc12,-8.1%,19.5*,5.8%,?,nt
COc1cc(NC(=S)NC(=O)CC(C)C)ccc1NC(=O)c1cc2ccccc2o1,2.4%,-5.2,-4.8%,0.4%,-8.6
O=C(CNC(=O)c1ccc(Cl)cc1Cl)OCC(=O)N1CCCC1,-8.2%,nt,nt,nt,nt
Cc1ccc(-c2cc(C(=O)Nc3c(C)n(C)n(-c4ccccc4)c3=O)[nH]n2)c(O)c1,88.8%,-0.5,?,-3.6%,-3.5
O=C(Nc1ccc(Br)c(C(F)(F)F)c1)c1ccc(C(F)(F)F)cc1,24.4%,36.4*,?,?,77.8*
CC(=O)c1cccc(OCc2cc(C(=O)N(C)CCC3CCOCC3)no2)c1,-3.2%,41.5*,nt,nt,68.1*
CC(C)(C)c1ccc(C(=O)NC(=S)Nc2nc3c(s2)CCCC3)cc1,12.5%,69.1*,1.26µM*,?,112.8*
C[C@@H]1CC[C@H]2C(=O)N3[C@@H](CC[C@@H](C)[C@@H]3c3ccc(-c4ccco4)cc3)C(=O)N2[C@@H]1c1ccc(-c2ccco2)cc1,nt,nt,-1.7%[14.2 µM],?,nt
COc1cc(NC(C)=O)ccc1NC(=O)c1cc2ccccc2o1,7.5%,15.5*,nt,nt,20.9
CCOC(=O)N/N=C1\C[C@@H](O)[C@@H](O)[C@@H]2[C@@H]3C(=O)N(Cc4ccccc4)C(=O)[C@@H]3CC[C@H]12,nt,nt,24.9%[14.2 µM],nt,nt
COC(=O)/C(C#N)=C/N(C)C,5.3%,-0.9,2.6%[46.1 µM],1.9%[46.1 µM],16.7
COc1ccccc1CCNC(=O)C(=O)NCC(c1ccc2c(c1)OCO2)N1CCOCC1 (stereo not given),nt,nt,nt,-4.7%[46.1 µM],nt
Cc1cc(C(=O)COC(=O)c2cc(Cl)ccc2N)c(C)n1Cc1ccco1,-20.3%,91.0*,?,?,119.3*
CCCn1c(=O)n(-c2ccccc2Cl)c(=O)c2sc3ccccc3c21,nt,nt,22.7%[46.1 µM],7.2%[46.1 µM],nt
CC12CCC(=O)N1C(C(=O)NNC(=O)COc1cccc(C(F)(F)F)c1)CS2 (stereo not given),45.1%,nt,11.2%,6.7%,nt
O=C(Nc1ccc(Cl)c(S(=O)(=O)N2CCOCC2)c1)[C@@H]1CCCN1C(=O)c1cccs1,8.3%,nt,12.0%,19.7%,nt
O=c1c2ccccc2nnn1CSc1nnnn1-c1ccc(O)cc1,4.9%,32.4*,nt,nt,67.3*
COc1cc(CN(C)CCc2ccccc2)ccc1OCc1ccccc1,-4.3%,-2.1,18.3µM*,-27.6%,8.7
COC(=O)C(C)Oc1ccc(-c2nccc(-c3cccs3)n2)cc1 (stereo not given),5.3%,26.6*,15.9%,-20.6%,51.3*
CC(NS(=O)(=O)c1ccc(OCC(=O)NCc2ccncc2)cc1)c1ccccc1 (stereo not given),9.1%,9.2,4.47µM*,nt,-11.2
O=C(/C(=C\c1ccccc1)c1nc2ccccc2[nH]1)c1ccc(Cl)cc1,59.4%,18.9*,?,?,21.0*

# From PubChem
